In experiment [1] the test system is Schistosoma mansoni schistosomula (LE). In words: XTT viability relative to DMSO control; higher = more viable (less active). As to conditions: 72 h; 10 µM. How it is done:
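XTT/PMS was then added for a further 24 h (72 h total) and A450 was read. % viability = (sample - heat-killed control)/(DMSO control - heat-killed control) x 100, from duplicate wells in two independent experiments.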

Experiment [2] deals with Schistosoma mansoni schistosomula (NMRI). The experiment in a line: phenotypic severity score (0-4); higher = more antischistosomal effect, active = 2 or more. As to conditions: 10 µM.
In experiment [3] the test system is Schistosoma mansoni schistosomula (Liberian). In words: drug effect (1 - score/DMSO control score) (fraction); higher = more antischistosomal effect, active = 0.5 or more; extreme values may be limits of the assay. As to conditions: 10 µM. An outline of the steps:
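Schistosomula of the Liberian strain of Schistosoma mansoni were mechanically transformed from cercariae, pre-incubated for at least 12 h, and placed at 50 per well in flat-bottom 96-well plates with Medium 199 containing 5% FCS. Compounds were tested in duplicate at 10 µM at 37 °C and 5% CO2, alongside wells holding 0.1% DMSO. Parasites were scored visually at 10× after 24, 48 and 72 h on a quarter-point scale running from 3 (normal) to 0 (dead). Drug effect came from the mean test-well score relative to the mean DMSO-well score, with negative values set to zero and plates accepted only when the DMSO wells averaged at least 2.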
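Throughout, for phenotypic severity score (0-4): visual microscopic scoring of shape, motility and density changes versus 0.5% DMSO solvent controls, one point per descriptor, degeneracy or death scored 4, mean of duplicate wells.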

With `Clc1ccc(CCNc2cc(-c3ccccc3)nc3ncnn23)cc1`, the XTT viability in experiment [1] came out at 83.9%. Further, the phenotypic severity score in experiment [2] (24 h) is 0 (inactive); in experiment [2] (48 h), 1 (inactive); in experiment [2] (72 h), 0 (inactive). Further, the drug effect in experiment [3] (24 h) was 0.136 (inactive); in experiment [3] (48 h), 0.2 (inactive); in experiment [3] (72 h), 0.127 (inactive).
Take `Cc1ccc2c(c1C)NC(=O)C21NN=C(c2ccccc2)S1` (stereo not drawn): in experiment [1], the XTT viability worked out at 125%. Further, the phenotypic severity score in experiment [2] (24 h) is 2 (active); in experiment [2] (48 h), 0 (inactive); in experiment [2] (72 h) it was 0 (inactive). In addition, the drug effect was < 0 (inactive) in experiment [3] (24 h), 0.135 (inactive) in experiment [3] (48 h) and 0.222 (inactive) in experiment [3] (72 h).
Regarding `Cc1nnc(NC(=O)c2cn(-c3ccccc3)nc2-c2ccccc2C)o1`, in experiment [1], the XTT viability came to 56.8%. Moreover, the phenotypic severity score in experiment [2] (24 h), in experiment [2] (48 h) and in experiment [2] (72 h) was 1 (inactive) each time. The drug effect in experiment [3] (24 h) was < 0 (inactive); in experiment [3] (48 h) it was 0.0811 (inactive); in experiment [3] (72 h), 0.111 (inactive).
`Cc1cccc(Cn2ccc(NC(=O)c3ccc4c(c3)OCO4)n2)c1`: in experiment [1], the XTT viability stood at 93.2%. The phenotypic severity score in experiment [2] (24 h), in experiment [2] (48 h) and in experiment [2] (72 h) was 0 (inactive) each time. In addition, the drug effect in experiment [3] (24 h) is 0.0556 (inactive); in experiment [3] (48 h) it was 0.125 (inactive); in experiment [3] (72 h), < 0 (inactive).
For `Cc1cc(Nc2ccncc2)n2nc(C)c(-c3ccccc3Cl)c2n1`, in experiment [1], the XTT viability worked out at 64.9%. The phenotypic severity score in experiment [2] (24 h), in experiment [2] (48 h) and in experiment [2] (72 h) was 0 (inactive) each time. The drug effect in experiment [3] (24 h) is 0.1 (inactive); in experiment [3] (48 h) it was 0.135 (inactive); in experiment [3] (72 h), 0.167 (inactive).
With `COc1cc(CN2CCC3(C=Cc4ccccc43)CC2)cc2c1OCO2`, the XTT viability in experiment [1] came out at 73.9%. Also, the values for the phenotypic severity score in experiment [2] (24 h), in experiment [2] (48 h) and in experiment [2] (72 h) were 1 (inactive), 1 (inactive) and 0 (inactive), respectively. Also, the drug effect in experiment [3] (24 h) is 0.1 (inactive); in experiment [3] (48 h), 0.135 (inactive); in experiment [3] (72 h) it was 0.273 (inactive).
With `N=C(N)Nc1ccc(-c2ccc(-c3ccc(NC(=N)N)cc3Cl)o2)c(Cl)c1`, the XTT viability in experiment [1] is 61.7%. Moreover, the phenotypic severity score in experiment [2] (24 h), in experiment [2] (48 h) and in experiment [2] (72 h) was 0 (inactive) throughout. Further, the drug effect is 0.0526 (inactive) in experiment [3] (24 h), 0.111 (inactive) in experiment [3] (48 h) and 0.125 (inactive) in experiment [3] (72 h).
As for `CC1=NN(c2nc3ccccc3s2)C(=O)C1Cc1cccc2ccccc12` (stereo not drawn), in experiment [1], the XTT viability is 61.8%. Moreover, the phenotypic severity score in experiment [2] (24 h), in experiment [2] (48 h) and in experiment [2] (72 h) was 0 (inactive) throughout. Further, the drug effect is 0.0909 (inactive) in experiment [3] (24 h), 0.1 (inactive) in experiment [3] (48 h) and 0.127 (inactive) in experiment [3] (72 h).
On to `COC(=O)c1c(NC(=O)c2cc3ccccc3oc2=O)sc2c1CCN(Cc1ccccc1)C2`, for which, in experiment [1], the XTT viability came out at 76.3%. Moreover, the phenotypic severity score was 0 (inactive) in experiment [2] (24 h), 3 (active) in experiment [2] (48 h) and 2 (active) in experiment [2] (72 h). The drug effect in experiment [3] (24 h) is 0.4 (inactive); in experiment [3] (48 h), 0.222 (inactive); in experiment [3] (72 h), 0.556 (active).
Take `O=C(Nc1nc(-c2ccccn2)cs1)C1CC1c1ccccc1F` (stereo not drawn): in experiment [1], the XTT viability came out at 71.7%. For the same compound, the phenotypic severity score in experiment [2] (24 h), in experiment [2] (48 h) and in experiment [2] (72 h) was 0 (inactive) each time. Further, the figures for the drug effect in experiment [3] (24 h), in experiment [3] (48 h) and in experiment [3] (72 h) were 0.182 (inactive), 0.3 (inactive) and 0.127 (inactive), respectively.
As to `Cc1ccc(-c2cc(C(=O)Nc3cccnc3)c3cc(Br)ccc3n2)cc1`, in experiment [1], the XTT viability amounted to 146%. Further, the phenotypic severity score in experiment [2] (24 h) is 2 (active); in experiment [2] (48 h), 1 (inactive); in experiment [2] (72 h), 0 (inactive). In addition, the drug effect in experiment [3] (24 h) was 0.5 (active); in experiment [3] (48 h), 0.667 (active); in experiment [3] (72 h), 1 (active).
As for `COc1cc(NC(C)CCCN)c2ncccc2c1` (stereo not drawn), the XTT viability in experiment [1] was 77.4%. In addition, the phenotypic severity score in experiment [2] (24 h), in experiment [2] (48 h) and in experiment [2] (72 h) was 0 (inactive) each time. Further, the drug effect in experiment [3] (24 h) was < 0 (inactive); in experiment [3] (48 h) it was 0.135 (inactive); in experiment [3] (72 h) it was 0.333 (inactive).
As to `CC(C)NCC(=O)Nc1cccc(C(=O)Nc2cccc(C(F)(F)F)c2)c1`, in experiment [1], the XTT viability is 86.7%. Also, the phenotypic severity score in experiment [2] (24 h), in experiment [2] (48 h) and in experiment [2] (72 h) was 0 (inactive) throughout. Also, the drug effect in experiment [3] (24 h) is 0.2 (inactive); in experiment [3] (48 h) it was 0.167 (inactive); in experiment [3] (72 h), 0.375 (inactive).
Consider `CC(C)(CN)c1nc(-c2ccc(Cl)c(O)c2)c(-c2ccnc(N)n2)[nH]1`, for which the XTT viability in experiment [1] came out at 156%. Besides, the phenotypic severity score in experiment [2] (24 h), in experiment [2] (48 h) and in experiment [2] (72 h) was 0 (inactive) throughout. For the same compound, the drug effect is 0.15 (inactive) in experiment [3] (24 h), 0.167 (inactive) in experiment [3] (48 h) and 0.312 (inactive) in experiment [3] (72 h).
As to `O=C(Nc1ccccc1-c1nc2c(C(=O)O)cccc2o1)c1ccccc1`, in experiment [1], the XTT viability worked out at 54.1%. In addition, the phenotypic severity score in experiment [2] (24 h), in experiment [2] (48 h) and in experiment [2] (72 h) was 0 (inactive) throughout. For the same compound, the drug effect is 0.05 (inactive) in experiment [3] (24 h), 0.027 (inactive) in experiment [3] (48 h) and 0.0303 (inactive) in experiment [3] (72 h).
Turning to `COc1cccc(-n2nnnc2S(=O)(=O)Cc2ccccc2)c1`, the XTT viability in experiment [1] is -7.15%. Further, the phenotypic severity score in experiment [2] (24 h), in experiment [2] (48 h) and in experiment [2] (72 h) was 4 (active) throughout. Also, the drug effect in experiment [3] (24 h), in experiment [3] (48 h) and in experiment [3] (72 h) was 1 (active) in each case.
Consider `CC1CC1C(=O)NC1CCN(CC2(c3ccccc3)CCCCC2)CC1` (stereo not drawn), for which the XTT viability in experiment [1] was found to be 82.4%. For the same compound, the phenotypic severity score was 1 (inactive) in experiment [2] (24 h), 0 (inactive) in experiment [2] (48 h) and 0 (inactive) in experiment [2] (72 h). For the same compound, the drug effect was < 0 (inactive) in experiment [3] (24 h), 0.0811 (inactive) in experiment [3] (48 h) and 0.222 (inactive) in experiment [3] (72 h).
For `COc1ccc(CCN2CCC(NCc3cccc(N(C)C)c3)CC2)cc1`, the XTT viability in experiment [1] stood at 98.6%. The phenotypic severity score in experiment [2] (24 h), in experiment [2] (48 h) and in experiment [2] (72 h) was 0 (inactive) in each case. Besides, the values for the drug effect in experiment [3] (24 h), in experiment [3] (48 h) and in experiment [3] (72 h) were < 0 (inactive), 0.027 (inactive) and 0.0303 (inactive), respectively.
Turning to `COc1cccc(NC(=O)c2c(NC(=O)c3cccnc3)sc3c2CCC3)c1`, in experiment [1], the XTT viability came out at 94.4%. The phenotypic severity score in experiment [2] (24 h), in experiment [2] (48 h) and in experiment [2] (72 h) was 0 (inactive) in each case. Also, the figures for the drug effect in experiment [3] (24 h), in experiment [3] (48 h) and in experiment [3] (72 h) were 0.25 (inactive), 0.222 (inactive) and 0.438 (inactive), respectively.
